Assay results from the supplement of paper PMC9492666.
Structures can show the parent of a compound that is named as a salt.

Key:
Conditions in all cases: 72 h
[1] = tested on: HCC1937; experiment: relative cell viability, compound alone, vs DMSO (fraction of DMSO control); higher = less growth inhibition
[2] = tested on: MDA-MB-231; experiment: as above
[3] = tested on: HCC1937; experiment: relative cell viability, compound + RSL3, vs DMSO (fraction of DMSO control); higher = less growth inhibition
[4] = tested on: MDA-MB-231; experiment: as above
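For relative cell viability, compound + RSL3, vs DMSO in this document: breast cancer cell viability read out with the CCK-8 kit after co-treatment of each compound with the ferroptosis inducer RSL3.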
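For relative cell viability, compound alone, vs DMSO in this document: viability read out with the CCK-8 kit in 96-well plates, screening a set of 303 compounds acting on lipid metabolism targets.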

## CN1c2ccccc2C(=O)Nc2cnc(Nc3ccc(N4CCC(O)CC4)cc3)nc21
[1]
  relative cell viability: 0.384
[2]
  relative cell viability: 0.55

## CN1CC(O)C2=C/C(=N/NC(N)=O)C(=O)C=C21 (stereo unspecified) [Carbazochrome]
[1]
  relative cell viability: 0.793
[2]
  relative cell viability: 0.871

## O=C(ON1C(=O)CCC1=O)N1CCN(C(c2ccc(Cl)cc2)c2ccc(Cl)cc2)CC1 [Cravatt Reagent]
[1]
  relative cell viability: 1.26
[2]
  relative cell viability: 0.975

## CC(C)c1onc(-c2c(Cl)cccc2Cl)c1COc1ccc(/C=C/c2cccc(C(=O)O)c2)c(Cl)c1
[1]
  relative cell viability: 1.03
[2]
  relative cell viability: 0.968

## C[N+](C)(C)CC(O)CC(=O)[O-] (stereo not drawn) [L(-)-Carnitine]
[1]
  relative cell viability: 0.738
[2]
  relative cell viability: 0.876

## COC(=O)c1cc(Cl)c(O)c(S(=O)(=O)Nc2cc(-c3ccccc3)c(F)cc2F)c1
[1]
  relative cell viability: 0.737
[2]
  relative cell viability: 0.833

## CCCCCCCCCCC[C@@H](C[C@@H]1OC(=O)[C@H]1CCCCCC)OC(=O)[C@H](CC(C)C)NC=O [Orlistat]
[1]
  relative cell viability: 0.977
[2]
  relative cell viability: 0.809

## CC(C)(Oc1ccc(C(=O)c2ccc(Cl)cc2)cc1)C(=O)O [Fenofibric acid]
[1]
  relative cell viability: 0.686
[2]
  relative cell viability: 0.842

## Cc1cnc(C(=O)NCCc2ccc(S(=O)(=O)NC(=O)NC3CCCCC3)cc2)cn1 [Glipizide]
[1]
  relative cell viability: 0.679
[2]
  relative cell viability: 0.817

## C=C(C)[C@@H]1CC[C@]2(CO)CC[C@]3(C)[C@H](CC[C@@H]4[C@@]5(C)CC[C@H](O)C(C)(C)[C@@H]5CC[C@]43C)[C@@H]12 [Betulin]
[1]
  relative cell viability: 0.886
[2]
  relative cell viability: 0.907

## CCOc1cc(CC(=O)N[C@@H](CC(C)C)c2ccccc2N2CCCCC2)ccc1C(=O)O [Repaglinide]
[1]
  relative cell viability: 1.02
[2]
  relative cell viability: 0.938

## CC[C@@H]1/C=C(\C)C[C@H](C)C[C@H](OC)[C@H]2O[C@@](O)(C(=O)C(=O)N3CCCC[C@H]3C(=O)O[C@H](/C(C)=C/[C@@H]3CC[C@@H](O)[C@H](OC)C3)[C@H](C)[C@@H](O)CC1=O)[C@H](C)C[C@@H]2OC [Ascomycin]
[1]
  relative cell viability: 0.185
[2]
  relative cell viability: 0.236

## COc1cccc(-n2c(=O)[nH]c3cc(Cl)n(-c4ccc(-c5cccc(OC)c5O)cc4)c3c2=O)c1
[1]
  relative cell viability: 0.835
[2]
  relative cell viability: 0.903

## COc1ccc(-c2c[nH]c3nccc(-c4ccsc4)c23)c(OC)c1
[1]
  relative cell viability: 0.993
[2]
  relative cell viability: 0.935

## Cc1cc(C)c(S(=O)(=O)Nc2cccc(C(F)(F)F)c2)c(C)c1
[1]
  relative cell viability: 1.12
[2]
  relative cell viability: 1.18

## CCC1C(O)C2C3CCC(C(C)CCO)C3(C)CCC2C2(C)CCC(O)CC12 (stereo unspecified)
[1]
  relative cell viability: 0.848
[2]
  relative cell viability: 0.916

## CCc1ccc(N(CC(C)C)S(=O)(=O)c2ccc(OCC3CCOCC3)c(CO)c2)cc1
[1]
  relative cell viability: 0.954
[2]
  relative cell viability: 0.939

## CN(C)c1cccc(-c2c3c(=O)n(-c4ccccc4Cl)[nH]c3cc(=O)n2C)c1
[1]
  relative cell viability: 0.903
[2]
  relative cell viability: 0.974

## COc1cc([C@@H]2Oc3c(O)cc([C@H]4Oc5cc(O)cc(O)c5C(=O)[C@@H]4O)cc3[C@H]2CO)ccc1O [Silychristin]
[1]
  relative cell viability: 1.04
[2]
  relative cell viability: 1.02

## CC(O)(CC(=O)O)CC(=O)O [Meglutol]
[1]
  relative cell viability: 0.748
[2]
  relative cell viability: 0.891

## C[C@H](CCC(=O)O)[C@H]1CC[C@H]2[C@@H]3CC[C@@H]4C[C@H](O)CC[C@]4(C)[C@H]3CC[C@]12C [Lithocholic acid]
[1]
  relative cell viability: 1.16
[2]
  relative cell viability: 0.99

## NC(=O)c1cccc(-c2cccc(OC(=O)NC3CCCCC3)c2)c1
[1]
  relative cell viability: 0.822
[2]
  relative cell viability: 1.02

## Nc1ncnc2c1ncn2[C@@H]1O[C@H](COP(=O)(O)O)[C@@H](O)[C@H]1O [Adenosine 5'-monophosphate]
[1]
  relative cell viability: 0.663
[2]
  relative cell viability: 0.81

## O=C(NCCS(=O)(=O)c1ccc(C(F)(F)F)cn1)c1ccc(Cl)cc1
[1]
  relative cell viability: 0.749
[2]
  relative cell viability: 0.901

## CC(=O)Oc1cc(C(F)(F)F)ccc1C(=O)O [Triflusal]
[1]
  relative cell viability: 1.1
[2]
  relative cell viability: 0.982

## O=C(OC(C(F)(F)F)C(F)(F)F)N1CCC(C(O)(c2ccc3c(c2)OCO3)c2ccc3c(c2)OCO3)CC1
[1]
  relative cell viability: 1.06
[2]
  relative cell viability: 0.855

## N=C(N)NCCC(=O)O [3-Guanidinopropionic Acid]
[1]
  relative cell viability: 0.734
[2]
  relative cell viability: 0.94

## c1cc(-c2cnn3cc(-c4ccc(OCCN5CCCCC5)cc4)cnc23)ccn1 [Dorsomorphin]
[1]
  relative cell viability: 0.216
[2]
  relative cell viability: 0.383

## CC(C)=CCC[C@](C)(O[C@@H]1O[C@H](CO)[C@@H](O)[C@H](O)[C@H]1O)[C@H]1CC[C@]2(C)[C@@H]1[C@H](O)C[C@@H]1[C@@]3(C)CC[C@H](O[C@@H]4O[C@H](CO)[C@@H](O)[C@H](O)[C@H]4O[C@@H]4O[C@H](CO)[C@@H](O)[C@H](O)[C@H]4O)C(C)(C)[C@@H]3CC[C@]12C [Ginsenoside Rd]
[1]
  relative cell viability: 0.834
[2]
  relative cell viability: 0.896

## CCc1ccc(CCOc2ccc(CC3SC(=O)NC3=O)cc2)nc1 (stereo unspecified) [Pioglitazone]
[1]
  relative cell viability: 1.17
[2]
  relative cell viability: 0.843

## Nc1ccc(O)c(C(=O)O)c1 [Mesalamine]
[1]
  relative cell viability: 1.17
[2]
  relative cell viability: 0.914

## Cc1coc2c1C(=O)C(=O)c1c-2ccc2c(C)cccc12 [Tanshinone I]
[1]
  relative cell viability: 0.287
[2]
  relative cell viability: 0.51

## O=c1ccc2cc(O)c(O)cc2o1 [Esculetin]
[1]
  relative cell viability: 0.673
[2]
  relative cell viability: 0.672

## CCNC1(C(N)=O)CCN(c2ncnc3c2nc(-c2ccccc2Cl)n3-c2ccc(Cl)cc2)CC1 [Otenabant]
[1]
  relative cell viability: 0.906
[2]
  relative cell viability: 0.915

## CCOC(=O)C(C)(C)Oc1ccc(Cl)cc1 [Clofibrate]
[1]
  relative cell viability: 1.15
[2]
  relative cell viability: 0.9

## COc1ccc2c(c1)c(CC(=O)O)c(C)n2C(=O)c1ccc(Cl)cc1 [Indometacin]
[1]
  relative cell viability: 1.28
[2]
  relative cell viability: 0.842

## CC[C@H](C)C(=O)O[C@H]1CCC=C2C=C[C@H](C)[C@H](CC[C@@H]3C[C@@H](O)CC(=O)O3)[C@H]21 [Mevastatin]
[1]
  relative cell viability: 0.819
[2]
  relative cell viability: 0.548

## O=C(O)CC[C@H](O)C(=O)O [L-2-Hydroxyglutaric acid disodium]
[1]
  relative cell viability: 1.04
[2]
  relative cell viability: 1

## CC1=C[C@]2(O)O[C@@]3(CC2=C(C)C)[C@@H](C)CC[C@@H]13 [Curcumenol] + COC(=O)c1ccc([C@H]2c3[nH]c4ccccc4c3C[C@H](C(=O)OC)N2C(=O)CCl)cc1 [RSL3]
[3]
  relative cell viability: 0.369
[4]
  relative cell viability: 0.517

## O=C(Nc1ccccc1)c1cc([N+](=O)[O-])ccc1Cl + COC(=O)c1ccc([C@H]2c3[nH]c4ccccc4c3C[C@H](C(=O)OC)N2C(=O)CCl)cc1 [RSL3]
[3]
  relative cell viability: 0.805
[4]
  relative cell viability: 0.705

## CN1CCN(c2ccc(/C=C(\C#N)c3ccccc3Br)cc2)CC1 [DG172 (dihydrochloride)] + COC(=O)c1ccc([C@H]2c3[nH]c4ccccc4c3C[C@H](C(=O)OC)N2C(=O)CCl)cc1 [RSL3]
[3]
  relative cell viability: 0.373
[4]
  relative cell viability: 0.61

## COc1ccc(CN2CCC(c3ccc4nc(C(=O)N5CCN(Cc6ccc(C(F)(F)F)cc6)CC5)[nH]c4c3)CC2)cn1
[1]
  relative cell viability: 0.849
[2]
  relative cell viability: 0.795

## CC(C)(C)NC(=O)[C@H]1CC[C@H]2[C@@H]3CC[C@H]4NC(=O)C=C[C@]4(C)[C@H]3CC[C@]12C [Finasteride] + COC(=O)c1ccc([C@H]2c3[nH]c4ccccc4c3C[C@H](C(=O)OC)N2C(=O)CCl)cc1 [RSL3]
[3]
  relative cell viability: 0.885
[4]
  relative cell viability: 0.645

## CN(CCOc1ccc(CC2SC(=O)NC2=O)cc1)c1ccccn1 (stereo unspecified) [Rosiglitazone]
[1]
  relative cell viability: 1.43
[2]
  relative cell viability: 0.969

## O=C(c1ccc(-c2nc3ccc(F)cc3o2)cc1)N1CCN(C(=O)C2(O)CC2)CC1 + COC(=O)c1ccc([C@H]2c3[nH]c4ccccc4c3C[C@H](C(=O)OC)N2C(=O)CCl)cc1 [RSL3]
[3]
  relative cell viability: 0.398
[4]
  relative cell viability: 0.683

## CCCCC[C@H](O)CC(=O)CCc1ccc(O)c(OC)c1 [6-Gingerol] + COC(=O)c1ccc([C@H]2c3[nH]c4ccccc4c3C[C@H](C(=O)OC)N2C(=O)CCl)cc1 [RSL3]
[3]
  relative cell viability: 0.298
[4]
  relative cell viability: 0.483

## NC(N)=NN=Cc1cccc(Cl)c1Cl [Raphin1]
[1]
  relative cell viability: 0.818
[2]
  relative cell viability: 0.72

## C=C(C)[C@@H]1CCC2=CC(=O)C[C@@H](C)[C@]2(C)C1 [Nootkatone]
[1]
  relative cell viability: 0.882
[2]
  relative cell viability: 1.02

## Cc1cc(C)c(S(=O)(=O)Nc2cccc(C(F)(F)F)c2)c(C)c1 + COC(=O)c1ccc([C@H]2c3[nH]c4ccccc4c3C[C@H](C(=O)OC)N2C(=O)CCl)cc1 [RSL3]
[3]
  relative cell viability: 0.504
[4]
  relative cell viability: 0.775

## COC(=O)/C=C/c1cccc(N(Cc2ccc(-c3ccc(N(C)C)cc3)cc2)C(=O)C2CCCCC2)c1 [Fexaramine] + COC(=O)c1ccc([C@H]2c3[nH]c4ccccc4c3C[C@H](C(=O)OC)N2C(=O)CCl)cc1 [RSL3]
[3]
  relative cell viability: 0.316
[4]
  relative cell viability: 0.601

## CCN(CC)CCCC(C)Nc1c2ccc(Cl)cc2nc2ccc(OC)cc12 (stereo unspecified) [Quinacrine dihydrochloride] + COC(=O)c1ccc([C@H]2c3[nH]c4ccccc4c3C[C@H](C(=O)OC)N2C(=O)CCl)cc1 [RSL3]
[3]
  relative cell viability: 0.301
[4]
  relative cell viability: 0.283

## O=C(Nc1ccccc1)N1CCN(c2nc(-c3ccccc3)ns2)CC1 + COC(=O)c1ccc([C@H]2c3[nH]c4ccccc4c3C[C@H](C(=O)OC)N2C(=O)CCl)cc1 [RSL3]
[3]
  relative cell viability: 0.281
[4]
  relative cell viability: 0.406

## Cc1ccc(CN(CC(O)COc2cccc3[nH]ccc23)C(C)(C)C)cc1 (stereo unspecified)
[1]
  relative cell viability: 0.994
[2]
  relative cell viability: 0.988

## CC1(C)C[C@H]2C3=CC[C@@H]4[C@@]5(C)CC[C@H](O)[C@@](C)(CO)[C@@H]5CC[C@@]4(C)[C@]3(C)C[C@H](O)[C@@]2(CO)[C@@H](O)[C@@H]1O [Gymnemagenin]
[1]
  relative cell viability: 1.13
[2]
  relative cell viability: 1.04

## O=S(=O)(O)c1ccc2cc(N=Nc3cc(S(=O)(=O)O)c4cccnc4c3O)ccc2c1
[1]
  relative cell viability: 0.987
[2]
  relative cell viability: 0.851

## O=c1ccc2cc(O)c(O)cc2o1 [Esculetin] + COC(=O)c1ccc([C@H]2c3[nH]c4ccccc4c3C[C@H](C(=O)OC)N2C(=O)CCl)cc1 [RSL3]
[3]
  relative cell viability: 0.301
[4]
  relative cell viability: 0.497

## O=C(CCCCCCCC(=O)NCCO)NCCO [Adelmidrol] + COC(=O)c1ccc([C@H]2c3[nH]c4ccccc4c3C[C@H](C(=O)OC)N2C(=O)CCl)cc1 [RSL3]
[3]
  relative cell viability: 0.659
[4]
  relative cell viability: 0.651

## CC(C)(CCCCCC(O)CCCCCC(C)(C)C(=O)O)C(=O)O
[1]
  relative cell viability: 0.598
[2]
  relative cell viability: 0.886
